Source: ChEMBL document CHEMBL3988442, “University of Dundee, Small-Polar-MMV Screening Library” (2021)

What was measured:
[1] = biological target: T1, Aspartate--tRNA(Asp/Asn) ligase (Mycobacterium tuberculosis (strain ATCC 25618 / H37Rv)) (UniProt P9WFW3); experiment: Assay for Asp RNA synthetase-1 from Mycobacterium tuberculosis; assay type: functional; design: scale not given: direction of the effect not stated beside the values; conditions: 30 µM; further: in the data most compounds retested in dose-response had high values
T1 sequence (whole entry): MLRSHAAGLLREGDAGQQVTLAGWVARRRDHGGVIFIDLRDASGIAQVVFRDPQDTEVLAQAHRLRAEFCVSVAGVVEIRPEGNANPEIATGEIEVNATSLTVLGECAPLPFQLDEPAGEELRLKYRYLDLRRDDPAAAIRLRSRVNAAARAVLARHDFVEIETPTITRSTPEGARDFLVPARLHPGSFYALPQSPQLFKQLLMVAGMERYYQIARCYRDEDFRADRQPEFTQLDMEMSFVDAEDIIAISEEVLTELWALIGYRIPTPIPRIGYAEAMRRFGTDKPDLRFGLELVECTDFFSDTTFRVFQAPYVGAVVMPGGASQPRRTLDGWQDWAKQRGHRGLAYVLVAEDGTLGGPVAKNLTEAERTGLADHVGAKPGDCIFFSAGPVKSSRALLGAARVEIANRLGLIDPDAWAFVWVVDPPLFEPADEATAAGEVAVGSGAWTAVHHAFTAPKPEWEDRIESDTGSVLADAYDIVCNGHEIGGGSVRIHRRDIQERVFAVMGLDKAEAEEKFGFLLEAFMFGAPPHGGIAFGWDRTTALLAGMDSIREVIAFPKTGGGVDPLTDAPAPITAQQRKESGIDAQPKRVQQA

[2] = biological target: Shiga toxin 2 (Escherichia coli O157:H7) (UniProt P09385+P09386); experiment: E. coli 0.157:H7 Shiga Toxin SOP - stx2 screening assay; assay type: functional; design: scale not given: direction of the effect not stated beside the values; conditions: 30 µM

| SMILES | Percent Effect [1] [%] | Percent Effect [2] [%] |
| --- | --- | --- |
| O=C(Nc1nccs1)N1CCCC(N2CCNC2=O)C1 (stereo not given) | 0.977 | -10.1 |
| O=C(CCc1cccnc1)N1CCCC(n2cncn2)C1 (stereo not given) | -2.66 | 1.94 |
| Cc1nccc([C@@H]2C[C@@H]3CCN(S(C)(=O)=O)C[C@H]3O2)n1 | 2.92 | 11.1 |
| COc1cccc2cc(CNC(C)(C)C(=O)N3CCC(O)CC3)oc12 | -1.57 | 4.9 |
| Cc1cc(C2CCCN2CCCS(=O)(=O)c2ccccc2)no1 (stereo not given) | -1.06 | -12.2 |
| CC(=O)N1CCC(Oc2ccc(Cl)cn2)CC1 | -6.73 | -4.66 |
| CN1CC(=O)N(c2cccc(F)c2)CC12CCN(Cc1cccnc1)C2 (stereo not given) | 2.03 | -14.7 |
| Cn1cc(CN2CC[C@H]3C[C@H](c4nc(C5CC5)cs4)O[C@@H]3C2)cn1 | -0.624 | -28.1 |
| O=C(Cc1n[nH]c2ccccc12)N1CCC(Nc2cccnn2)CC1 | 2.78 | -16.9 |
| COc1ccc(-n2ncc(C(=O)NCC3COC(C)(C)O3)c2N)cc1 (stereo not given) | -2.49 | 7.2 |
| O=C(CCC1CCCC1)NCCn1nc(C2CCNC2)c2cccnc21 (stereo not given) | -0.368 | -19.4 |
| CCN1CCC(NC(=O)CN2CCCC2Cn2cncn2)CC1 (stereo not given) | -1.82 | -12.3 |
| CCOc1ccc(CC(CNC(=O)c2ccoc2)C(N)=O)cc1 (stereo not given) | -3.95 | -12.5 |
| Cc1ccc(CN2CCC(F)(F)C3(CCN(c4cnccn4)C3)C2)o1 (stereo not given) | 5.56 | -6.62 |
| Cc1nccc(CN2CCC(c3nnsc3S(C)(=O)=O)CC2)n1 | -0.313 | 5.72 |
| Cc1cnn(C(C)C2CC2)c1NC(=O)c1cnccn1 (stereo not given) | -3.45 | -3.84 |
| CC(C)CN(C)c1ccc(C(=O)N2CCCC2c2cnn(C)c2)cn1 (stereo not given) | -2.28 | 21 |
| Cc1ccc(-c2nc(CN3CCc4c(ncn4C)C3)cs2)o1 | -4.21 | 0.313 |
| CC(Nc1cccc(CN2CCOC2=O)c1)C(=O)N1CCNC1=O (stereo not given) | -0.922 | -28.6 |
| Cc1cccc(Nc2nccnc2C2CCCN2CC(=O)N(C)C)n1 (stereo not given) | -7.13 | -29.9 |
| Cc1noc(C)c1CN1CC[C@H]2OCC[C@@H](C(=O)NCC3CC3)[C@@H]2C1 | -1.49 | -13.8 |
| Clc1ccccc1C1(c2ccnc(CC3CC3)n2)CCNCC1 | -0.0892 | -10.7 |
| Cc1nn(C)c(C)c1CNC1CCOc2ccccc21 (stereo not given) | -0.466 | 8.07 |
| CC(=O)Nc1nc(C(=O)N2CCCC2c2ccccc2C)cs1 (stereo not given) | -0.698 | 1.85 |
| Cc1ccc(C2CSCCN2C(=O)c2ccsc2)o1 (stereo not given) | 3.37 | 16.4 |

| SMILES | Percent Effect [1] [%] | Percent Effect [2] [%] |
| --- | --- | --- |
| Cc1n[nH]c(C2CN(CC(=O)NCCc3ccsc3)CCO2)n1 (stereo not given) | -3.33 | 7.26 |
| Nc1nccc(NCc2cc3n(n2)CCCN(C2CCCCC2)C3)n1 | -6 | -9.53 |
| COCCCn1c(CN2CCCC(O)C2)cnc1S(=O)(=O)C1CCCC1 (stereo not given) | 4.61 | -11.3 |
| CC(NC(=O)c1ccc2c(c1)OCC(=O)N2)c1ccccc1F (stereo not given) | 7.05 | 24 |
| O=C(NC1CC1)[C@H]1CC[C@@H]2[C@@H](CCN2c2ncc(F)cn2)O1 | -4.13 | -23 |
| O=C(c1cccnc1-n1cncn1)N1CCc2ccccc2C1 | -3.76 | -9.55 |
| COc1c(CNC(c2ccc(F)cc2)C(C)(C)C)c(C)nn1C (stereo not given) | -1.59 | 40.7 |
| CCOC1CCCN(C(=O)NCCc2ccn(-c3ccccc3)n2)C1 (stereo not given) | 0.577 | 12.9 |
| Cc1ccc(C(=O)NC2CCN(C(=O)Nc3ccccn3)CC2)o1 | 5.16 | 25.6 |
| CCOc1ccc(NC(=O)CN2CCN(c3nccn3C)CC2)cc1 | -3.86 | -64.8 |
| O=C1CC2(CCN(Cc3ccoc3)C2)CN1c1ccc2c(c1)OCO2 (stereo not given) | 5.29 | -93.1 |
| CC(CN1CCOCC1)NCC1CCN(c2cnn(C)c(=O)c2)CC1 (stereo not given) | 2.84 | -6.71 |
| Cc1ccccc1CN1CCC2(COCc3cnc(N(C)C)nc32)C1 (stereo not given) | -3.4 | -15.8 |
| CC(=O)N1CCCN(C(=O)c2ccn(-c3cccc(Cl)c3)n2)CC1 | 3 | 5.49 |
| O=C(c1cnccn1)N1C[C@@H]2CC[C@H](C1)N(C(=O)Cc1ccsc1)C2 | -3.45 | -38.6 |
| CN(C)C(=O)N1CCC2(CCCN(Cc3cnn(C)c3)C2)C1 (stereo not given) | -0.168 | 0.121 |
| O=C(NCC(F)(F)F)C1CSCN1S(=O)(=O)c1ccc(F)cc1 (stereo not given) | -3.86 | -29.9 |
| O=C(NCCCn1ccnc1)N1CCCC1c1cccs1 (stereo not given) | -2.61 | -5.52 |
| COCC(C)(O)CNC(=O)COc1ccccc1OC (stereo not given) | -4.69 | -2.25 |
| CCOc1cc(C)nc(N2CCN(C(=O)c3ccc[nH]3)CC2)n1 | -0.0874 | 29.4 |
| O=C(NCCCO)C1CC(=O)N(c2n[nH]c3cccc(F)c23)C1 (stereo not given) | 0.29 | -34.7 |
| Cc1cccc(C(=O)N2C[C@@H]3OCCN(c4ncccn4)[C@@H]3C2)n1 | 2.48 | 2.47 |
| O=C(NC(CO)CO)c1coc(COc2cccc(F)c2)n1 | -1.14 | -3.72 |
| COCCN(Cc1ccoc1)C(=O)c1c(F)cccc1Cl | -3.31 | 5.86 |
| CCOC(=O)c1sc2ccsc2c1CNC(=O)C(C)(C)C#N | 0.67 | 16.1 |
